Shown are actives, neighbours in structure and some others; about 7.9% of the full set was active somewhere.
MARV entry inh: blocks Marburg virus binding to or entry into cells | Marburg virus pseudotyped entry inhibition, cell reporter | Potency, µM (doses to about 37.8 µM), without a hit: at the top dose activity change, negative = inhibition, hits mostly inhibitors | hit rate 1.8% among 300,000 | AID 540276; calls by dose curve; tested in HEK293 cells; further: potency means the concentration at half of the fitted maximal effect
Lassa entry inh: Lassa virus entry inhibition | Potency, µM (series often up to 37.9 µM), for the others: at the highest dose activity change, negative = inhibition, most hits filed as inhibitors | hit rate 1.2% among 300,000 | Lassa virus pseudotype entry inhibition, cell reporter; calls by dose curve; tested in HEK293 cells; further: potency means the concentration at half of the fitted maximal effect; nearly all actives have a fitted effect of over 50% in size
HCMV inh: inhibitors of human cytomegalovirus; HFF cells, HCMV-luciferase reporter, 72 h; hits give low values; activity change, negative = inhibition, % at 57.5 µM; hit rate 4.5% among 410,000; AID 1259415; in the data active means activity change below about -60%; inconclusive means no clear call, values can overlap the other calls; inactive means above about -39%
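Steps: HFFs plated, 16 h 37C; compounds added; HCMV-luciferase added to MOI 1 PFU/cell; 72 h 37C; OneGlo reagent, 5 min room temperature; luminescence read, normalized to controls.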
HCV inh: blocks hepatitis C virus | AID 651820 | Huh7.5.1 HCVcc-Cre infection, luciferase reporter, 44 h | Potency, µM (titrated, usually from 41.8 µM), for inactives: top-dose activity change, negative = inhibition, usual class: inhibitors | hit rate 3.4% among 340,000; active means well fitted inhibition curve with a large enough effect; inconclusive means small, poorly fitted or top-dose-only effect, or another doubt; inactive means no such curve, though single readings can be large or run the other way; further: potency means the concentration at half of the fitted maximal effect
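A cell-based infection assay in which seeded cells (1,000 per well) receive test compound after 4 h, are inoculated with HCVcc-Cre at approximately 0.5 moi, and are incubated 44 h before luminescence detection.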
FMDV inh: blocks foot and mouth disease virus; FMDV antiviral cell-based qHTS; Potency, µM (highest dose often 57.9 µM), for inactives: at the top dose activity change, negative = inhibition, actives largely listed as inhibitors; hit rate 1.2% among 410,000; calls by dose curve; tested in HEK293T cells; further: read-out not given here; potency means the concentration at half of the fitted maximal effect; nearly all actives have a fitted effect of over 45% in size
Starred values were filed as active, the others as inactive; ? = inconclusive; nt = no result shown; [ ] = dose if it differs, or a comment. On the % scale 0 is the no-effect control and ±100 the full control effect.

SMILES	MARV entry inh	Lassa entry inh	HCMV inh	HCV inh	FMDV inh
COc1cc(CNc2ncnc3c2ncn3[C@H]2CN(Cc3ccc(-c4ccccc4)cc3)C[C@@H](CO)O2)cc(OC)c1OC	nt	nt	-66*	nt	?
Cc1ccccc1NC(=O)Nc1nnc(Cc2ccc([N+](=O)[O-])cc2)s1	?	?	-30	-23%	-3%
COC(=O)c1ccc(-c2cccc3c2OC(CNC(=O)/C=C/c2ccc(OC)c(OC)c2)C3)nc1 (stereo not given)	nt	nt	nt	nt	-4%
COc1cc(C)nc(OCCNC(=O)COc2ccc(Cl)cc2Cl)n1	?	-6%	-60*	?	-14%
O=C(/C=C/c1ccccc1)Nc1nc(-c2cccs2)ns1	-2%[46.1 µM]	15%[46.1 µM]	32	nt	-1%
OC[C@@H]1CN(Cc2ccc(-c3ccccc3)cc2)C[C@H](n2cnc3c(NCc4ccco4)ncnc32)O1	nt	nt	-90*	nt	32µM*
CCn1c(N2CCN(CC(=O)c3c(C)n(C)c4ccccc34)CC2)nc2c1c(=O)[nH]c(=O)n2C	-22%	-5%	-8	-22%	?
COc1ccc2c(c1)[nH]c1c(N3CCSCC3)ncnc12	?	?	?	-82%	25µM*
OC[C@@H]1CN(Cc2ccc(-c3ccccc3)cc2)C[C@H](n2cnc3c(NCc4ccncc4)ncnc32)O1	nt	nt	-91*	nt	-4%
Cn1c(=O)c2c(nc3n2CC(O)CN3c2ccc(O)cc2)n(C)c1=O (stereo not given)	5%[46.1 µM]	12%[46.1 µM]	1	17%	20%
CC(C)(C)c1nn(-c2ccccc2)c2[nH]c(=O)c(CNc3ccc4c(c3)OCCO4)cc12	-3%	20%	-62*	?	nt
CC(C)N(C(=O)N1CCN(c2ccnc3cc(Cl)ccc23)CC1)C(C)C	?	11µM*	-90*	?	?
CN(C)CCN(Cc1ccc(Cl)cc1)c1ccccn1	?	?	-62*	?	0%
Oc1ccc(C[C@H]2NCCc3cc(O)c(O)cc32)cc1O	2.8µM*	?	11	22%	3%
COc1cc2c(cc1OC)C(Cc1ccc(O)cc1)N(C)CC2 (stereo not given)	-8%	0%	-18	-14%	-13%
C=CCNC(=S)N/N=C/c1ccc(C(C)(C)C)cc1	?	?	?	?	-7%
Cc1nc2sc(C(=O)NCc3ccc(Cl)cc3)c(NC(=O)c3ccccc3)c2c(C)c1C	-1%[46.1 µM]	?	-33	nt	-14%
COC(=O)C1=C(C(=O)OC)[C@@H]2N(C)c3ccccc3[C@@]23C[C@@H](C(=O)OC)N(C(=O)NC(C)(C)C)C3=N1	14%[14.2 µM]	?	nt	nt	nt
Cc1ccc(NC(=O)CSc2nnc(C)n2CC2CCCO2)cc1 (stereo not given)	6%	17%	-28	17%	-15%
CC(C)(C)c1ccc(CC(=O)N2CCC2(C)C(=O)Nc2ccc3[nH]ncc3c2)cc1 (stereo not given)	nt	nt	-86*	nt	-17%
c1c2c(cc3sc(N4CCCCC4)nc13)OCO2	?	6.3µM*	5	-12%	-39%
CCCOP(=O)(c1ccc(N(C)C)cc1)C(O)c1ccc(Br)cc1 (stereo not given)	?	-13%	12	9%	35%
CCOc1ccc(CC2NCCc3cc(OCC)c(OCC)cc32)cc1OCC (stereo not given)	nt	nt	-31	6.3µM*	?
O=C(CSc1ncc2c(n1)-c1cc(Cl)ccc1N(Cc1ccccc1)S2(=O)=O)Nc1ccc(F)cc1F	nt	?	-98*	nt	?
Cc1ccccc1N=C1NN=C(c2ccccc2F)CS1	15µM*	?	52	?	-3%
SMILES	MARV entry inh	Lassa entry inh	HCMV inh	HCV inh	FMDV inh
O=C(CCl)N(c1ccc(Cl)cc1)c1c[nH]c2ccccc12	?	?	-105*	2.5µM*	?
COCCn1c(C)c(C)c2c(NCCc3ccccc3)ncnc21	nt	nt	-99*	?	?
Cc1ccc(NC(=O)C(C)Sc2nnc(C)n2CC2CCCO2)cc1 (stereo not given)	10%[46.1 µM]	2%[46.1 µM]	-71*	11%	-8%
CN(C)CCOCCOc1ccc(Cl)cc1C(C)(C)C	?	?	?	?	-6%
O=S(=O)(O)c1cc(Cl)cc(N=Nc2ccc(O)cc2O)c1O	-4%	-20%	-15	1%	?
COc1cc2[nH]c3c(N4CCN(c5ccc(Cl)cc5)CC4)ncnc3c2cc1OC	?	1%	?	?	-22%
CCOCCn1c(CN2CCN(c3cccc(Cl)c3)CC2)nc2c1c(=O)n(C)c(=O)n2C	nt	nt	-18	16µM*	?
O=C(C1CCN(S(=O)(=O)c2cccnc2)CC1)N1CCCCC1	-8%	17%	24	16%	nt
Cc1cc(Br)ccc1SCC(=O)OCC(=O)c1c(N)n(C)c(=O)n(C)c1=O	nt	nt	-7	13%	11%
COC(=O)c1c(C)n(Cc2ccco2)c2ccc(O)cc12	-17%	-2%	2	?	?
O=C(CSc1ncc2c(n1)-c1ccc(Cl)cc1N(Cc1ccccc1)S2(=O)=O)Nc1ccc(F)c(F)c1	nt	?	7	nt	-18%
CC(=O)Oc1ccccc1N(C(C)=O)S(=O)(=O)c1ccc2ccccc2c1	?	12%	-35	1%	13%
CN(C)c1cc[n+](CC(=O)Nc2ccc(Cl)cc2)cc1	nt	nt	-89*	-20%	-36%
CC(C)(C)c1nn(-c2ccccc2)c2[nH]c(=O)c(CNCc3ccco3)cc12	-13%	0%	-10	-29%	0%
O=C1c2ccccc2NC(c2cn[nH]c2-c2ccc(Cl)cc2)N1O (stereo not given)	?	?	-39	?	14µM*
Cc1ccc(Cl)cc1NC(=O)Cn1ncc2c(C)n(Cc3ccccc3F)c(C)c2c1=O	-24%[46.1 µM]	0%[46.1 µM]	17	nt	-11%
OC[C@@H]1CN(Cc2ccccc2)C[C@H](n2cnc3c(NCc4ccco4)ncnc32)O1	nt	nt	-27	nt	-14%
CC(C)(C)c1nc2ccccc2c2nnc(SCC(=O)Nc3nc4ccccc4s3)n12	?	?	10	13µM*	?
O=[N+]([O-])c1ccc2c(c1)C(N1CCN(CCO)CC1)Cc1ccc(F)cc1S2 (stereo not given)	nt	nt	9	nt	-14%
COC(=O)[C@@H](NC(=O)C1CCCN(c2nc(C)c3ccc(C)cc3n2)C1)C(C)C (stereo not given in full)	nt	nt	nt	nt	-12%
O=C(C1CCN(S(=O)(=O)c2cccc3cccnc23)CC1)N1CCN(c2ccc(Cl)cc2)CC1	3%	nt	-79*	11µM*	-30%
CC(C)(C)c1ccc(/C=N/NC(=S)NCc2ccccc2)cc1	1%	0.26µM*	-24	-1%	-5%
Cc1c(C)n(CCc2ccccc2)c2ncnc(NN)c12	-23%[46.1 µM]	-21%[46.1 µM]	-40	-18%	-10%
CCc1ccc(-n2c(C)cc(/C=N/NC(=O)c3ccncc3)c2C)cc1	nt	nt	-79*	?	-16%
O=C1C2CCCN2C(c2ccccc2)N1c1ccc(Cl)cc1 (stereo not given)	?	?	-97*	2%	6%
